# Shiga toxin inh: blocks Shiga toxin action in Vero cells. Vero cells, Shiga toxin protein synthesis inhibition reporter. inhibition, % at 38.7 µM. hit rate 9.2% among 290,000. AID 2315; in the data active = inhibition mostly above about 28%, no sharp cut-off; inactive = mostly below about 43%; note: 0% is about no effect
# Cycloheximide cs: counter-screen hit for Shiga toxin inhibitors, cycloheximide; max response, %; hit rate 12% among 300,000; cell reporter, cycloheximide protein synthesis inhibition counterscreen; in the data active = max response mostly above about 13%, no sharp cut-off; inactive = mostly below about 14%; note: read at 38.3 µM for the half of the compounds with a filed dose; 0% is about no effect
# Pf growth 96h: P. falciparum growth inhibition at 96 hour, primary screen for plastid delayed-death inhibitors; P. falciparum luciferase reporter growth, 96 h; hit rate 6.9% among 320,000; Potency, µM (series often up to 28.7 µM), without a hit: at the highest dose activity change, negative = inhibition, usual class: inhibitors; AID 504834; note: potency is the fitted concentration of half-maximal effect; % is set by controls: 0 for no effect and ±100 for the full control effect
#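 Delayed-death screen, second-generation endpoint: infected erythrocytes, 2% hematocrit, 0.05% parasitemia final; 96 hours at 37 C, 5% CO2; luciferase detection reagent; luminescence decrease equals reduced growth.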
# Pf growth 48h: P. falciparum growth inhibition at 48 hours (one generation); Potency, µM (titrated, usually from 28.7 µM), for the others: at the highest dose activity change, negative = inhibition, actives largely listed as inhibitors; P. falciparum luciferase growth in erythrocytes, 48 h; hit rate 5.9% among 310,000; note: potency is the fitted concentration of half-maximal effect; % is set by controls: 0 for no effect and ±100 for the full control effect
#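 Cell-based growth assay: transgenic P. falciparum expressing firefly luciferase, cultured in red cells within RPMI 1640 containing 0.5% w/v Albumax, 24 mM bicarbonate and gentamycin. A drop in luciferase activity indicates inhibition.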
# NS1 function inh: inhibitors of influenza NS1 protein function; Potency, µM (top dose mostly 46.1 µM), inactives show at the highest dose activity, positive = more growth; hit rate 0.4% among 270,000; AID 2326; calls by dose curve; note: potency is the fitted concentration of half-maximal effect; actives are rising curves; nearly all actives have a fitted effect of over 50% in size
#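 In this qHTS, NS1 from influenza A is expressed in budding yeast, where it slows growth. Cells are switched from glucose to 2% galactose medium (pH 6.0, -URA), treated with compound, and growth recovery is read at OD600.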
# Active calls of the source: *; i = inactive; ? = inconclusive; . = not tested or not shown; ! = not active in a repeat; [ ] = another dose, or the depositor's remark. The list is not random: actives were taken first. Their share in the collection is about 21%. Unless noted, calls come from the whole dose curve; as a rule, active = well fitted inhibition curve with a large enough effect; inconclusive = small, poorly fitted or top-dose-only effect, or another doubt; inactive = no such curve, though single readings can be large or run the other way.
SMILES,Shiga toxin inh,Cycloheximide cs,Pf growth 96h,Pf growth 48h,NS1 function inh
COC(=O)CN1C2=NCCCN2c2ccccc21,-12.3,-1.9,80.3%,32.2%,5.0%
COC(=O)c1ccc(-c2nc(-c3cccs3)no2)cc1,65.4*,40.3*,-18.0%,.,-2.2%
Cc1nn(Cc2ccccc2)c(Cl)c1C(=O)NCc1ccco1,-1.5,9.9,0.2%,?,.
CCCCP(=O)(O)c1ccccc1,2.3,-4.0,?,25.0%,14.4%
CC(C)Oc1ccc(/C=N/NC(=O)c2nnn(-c3nonc3N)c2CN(C)c2ccccc2)cc1,8.0,18.7,-10.2%,7.1%,?
CCOc1ccc(NC(=O)C(CC)n2nc(C)c3c(C)n(-c4ccccc4)nc3c2=O)cc1 (configuration not stated),-4.7,-8.8,13.1µM*,?,13.0%
COc1cccc(CN2CCCC(N3CCc4ccccc4C3)C2)c1O (configuration not stated),-7.9,-2.1,-1.2%,?,14.6%
Cc1ccc(OCCn2cc(Br)c(=O)[nH]c2=O)cc1,3.9,-1.2,9.28µM*,-24.2%,8.5%
CCCC(=O)NC(c1ccco1)c1cc([N+](=O)[O-])c2cccnc2c1O (configuration not stated),-6.7,9.8,14.7%,?,.
CCOC(=O)/C(N=O)=C(\O)C1CCN(C(=O)OCC)CC1,-8.7,-2.7,13.1µM*,.,-3.4%
Cc1occc1-c1nc(-c2ccncc2)no1,79.8*,33.6*,12.6%,76.1%,-0.1%
COc1ccc2c(c1)C(C)=CC(C)(C)N2S(=O)(=O)c1ccc(C)cc1,23.5,-1.2,28.1%,?,-3.6%
O=C(OCC(=O)c1cccs1)c1ccccc1,50.8,30.7*,-13.9%,136.8%,?
COC(=O)C1=C(c2cccc3c2S(=O)(=O)c2ccccc2-3)C[C@@H]2CC[C@H]1N2C(=O)N1CCOCC1,.,.,6.57µM*,10.4µM*,.
CCOC(=O)c1cc(NC(=O)c2ccc(C)cc2)c(=O)oc1C(F)(F)F,25.6,17.8,35.7%,?,.
O=C(Cn1c(=O)oc2ccc(Cl)cc21)Nc1ccon1,23.7,1.2,36.5%,1.9%,9.1%
CN(C)c1cccc2c1c(NC(=O)c1ccc(Cl)cc1)nn2C,12.1,0.6,?,-12.9%,-6.7%
COc1ccc(F)cc1C(=O)C1CCCN(Cc2cnc(N3CCCC3)s2)C1 (configuration not stated),-5.6,1.0,-5.3%,-1.6%,1.2%
CCCCn1c(C)cc2c(c1=O)C1O[C@](c3ccc(OC)cc3)(Cc3cc(OC)c(OC)cc31)O2,i,15.3*,1.51µM*,?,9.6%
COc1ccc(N(CC(=O)NCc2ccco2)C(=O)CNS(=O)(=O)c2ccc(Cl)cc2)cc1,-7.1,-6.1,2.08µM*,-11.2%,-9.7%
CCN(CC(=O)Nc1ccccc1OC)CC(=O)Nc1ccccc1-c1ccccc1,-20.3,-3.6,9.1%,?,.
COc1ccc(-c2oc(/N=C/N3CCOCC3)c(C#N)c2-c2ccc(OC)cc2)cc1,13.8,-5.3,.,6.57µM*,-0.7%
CC(=O)Nc1ccc(S(=O)(=O)N2CCC(c3nc4ccccc4[nH]3)CC2)cc1,9.2,0.5,.,8.28µM*,-4.5%
Cc1ccnc(NC(=O)C2CCC(CNc3c(N4CCCC4)c(=O)c3=O)CC2)c1 (configuration not stated),-3.7,-1.0,-25.6%,-6.3%,10.3%
c1ccc2sc(N3CCOCC3)nc2c1,53.2,44.2*,318.1%,89.0%,0.2%
COc1ccc(Cn2c(=O)[nH]c3cc(C(=O)N4CCN(c5ccccc5OC)CC4)ccc3c2=O)cc1,-15.0,-6.7,8.4%,3.29µM*,24.1%
CN1CCc2nc(SCC(=O)Nc3ccc(OC(F)(F)F)cc3)c(C#N)c(-c3cccs3)c2C1,0.8,5.1,0.0%,0.0%,?
COc1ccccc1-n1c2nc3ccccc3nc2c2c(=O)n(-c3cc(C)cc(C)c3)cnc21,-8.9,4.4,?,13.1µM*,?
NCc1ccc(S(N)(=O)=O)cc1,21.6,-0.9,3.61µM*!,?,4.7%
COC(=O)NNC(=O)CCCOc1ccc(Cl)cc1Cl,6.3,4.2,37.8%,0.8%,7.0%

# Source: PubChem BioAssay
